# Data from PubChem BioAssay (NCATS).
# Where “and” joins values, the source holds several entries; their conditions need not be identical. Identical values can stand only once. A number with no mark means an inactive call. Records with an inconclusive call do not appear. Where a call stands in place of a potency, no number is given. Calls of active or inactive are those of the source. Unless noted, the call rests on the fitted dose curve; in most records, active means well fitted curve in either direction with a large enough effect (not every such curve was filed as active); inconclusive means small, poorly fitted or top-dose-only effect, or another doubt; inactive means flat fitted curve, though single readings scatter.
# Tests used:
# [1] = Stat Signaling Pathway (AID 446);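 further: ME-180 cervical cancer cells given 40 pM IL-6 alongside compound; SIE-controlled beta-lactamase reporter measured as 460/530 nm FRET emission ratio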
# Summary of the method: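 ME-180 cells carrying a SIE-driven beta-lactamase reporter are stimulated with 40 pM IL-6 for 5 h at 37C in the presence of compound. The 460/530 nm FRET substrate ratio is read after 2.5 h at RT. Data are normalised to 300 pM IL-6 and to 125 nM JAK inhibitor controls.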
# [2] = biological target: Glucocorticoid receptor (Homo sapiens) (UniProt P04150); test: GR-GFP Redistribution (AID 450;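 active means compounds whose dose series gives a full or clear partial fitted curve of increased nuclear translocation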; further: potency means the concentration at half of the fitted maximal effect); details: U2OS GR-GFP nuclear translocation, laser cytometry, 2 h
# Glucocorticoid receptor (Homo sapiens), sequence (P04150 whole entry, looked up, the tested form may be a part): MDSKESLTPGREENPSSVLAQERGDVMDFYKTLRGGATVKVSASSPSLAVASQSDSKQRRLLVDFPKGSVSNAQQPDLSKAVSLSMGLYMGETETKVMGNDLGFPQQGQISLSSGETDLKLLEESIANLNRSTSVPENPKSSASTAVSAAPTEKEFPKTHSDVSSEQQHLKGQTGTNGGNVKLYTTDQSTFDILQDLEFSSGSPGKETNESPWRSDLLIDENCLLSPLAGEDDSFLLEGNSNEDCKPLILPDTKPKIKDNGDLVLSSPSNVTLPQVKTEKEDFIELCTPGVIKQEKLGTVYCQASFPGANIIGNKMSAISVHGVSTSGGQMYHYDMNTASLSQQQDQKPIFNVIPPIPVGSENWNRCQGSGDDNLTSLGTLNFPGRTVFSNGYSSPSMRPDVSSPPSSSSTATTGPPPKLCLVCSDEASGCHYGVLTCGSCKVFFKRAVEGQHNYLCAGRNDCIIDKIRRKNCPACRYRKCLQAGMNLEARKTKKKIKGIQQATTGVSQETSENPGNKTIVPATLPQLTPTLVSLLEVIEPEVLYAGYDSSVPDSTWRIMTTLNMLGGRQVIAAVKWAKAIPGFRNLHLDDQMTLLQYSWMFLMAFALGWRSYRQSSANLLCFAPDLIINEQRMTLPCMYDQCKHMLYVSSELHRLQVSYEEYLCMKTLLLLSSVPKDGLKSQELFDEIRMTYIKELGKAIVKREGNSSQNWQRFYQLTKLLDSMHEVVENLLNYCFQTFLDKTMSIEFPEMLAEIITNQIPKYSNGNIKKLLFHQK
# [3] = biological target: Mitogen-activated protein kinase 10 (Mus musculus) (UniProt Q61831); test: JNK3 AlphaScreen Assay (AID 530);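 further: kinase came from lysate of stimulated human HepG2 cells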; further: potency means the concentration at half of the fitted maximal effect
# Summary of the method: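 Pre-activated (IL-1β/TNFα) JNK3 in HepG2 lysates phosphorylates biotin-GST-cJun(1-79), 10 uM ATP; anti-phospho-cJun(Ser73) AlphaScreen read at room temperature, pH 7.6 Tris buffer. Compounds pre-incubated 15 min as titrations.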
# [4] = biological target: 3',5'-cyclic-AMP phosphodiesterase 4B (Homo sapiens) (UniProt Q07343); test: qHTS Assay for Inhibitors of PDE-IV (AID 607; active means well fitted activation curve with a large enough effect in the main read-out, with a control signal flat, not every such curve was filed as active)
# 3',5'-cyclic-AMP phosphodiesterase 4B (Homo sapiens), sequence (Q07343 whole entry, looked up): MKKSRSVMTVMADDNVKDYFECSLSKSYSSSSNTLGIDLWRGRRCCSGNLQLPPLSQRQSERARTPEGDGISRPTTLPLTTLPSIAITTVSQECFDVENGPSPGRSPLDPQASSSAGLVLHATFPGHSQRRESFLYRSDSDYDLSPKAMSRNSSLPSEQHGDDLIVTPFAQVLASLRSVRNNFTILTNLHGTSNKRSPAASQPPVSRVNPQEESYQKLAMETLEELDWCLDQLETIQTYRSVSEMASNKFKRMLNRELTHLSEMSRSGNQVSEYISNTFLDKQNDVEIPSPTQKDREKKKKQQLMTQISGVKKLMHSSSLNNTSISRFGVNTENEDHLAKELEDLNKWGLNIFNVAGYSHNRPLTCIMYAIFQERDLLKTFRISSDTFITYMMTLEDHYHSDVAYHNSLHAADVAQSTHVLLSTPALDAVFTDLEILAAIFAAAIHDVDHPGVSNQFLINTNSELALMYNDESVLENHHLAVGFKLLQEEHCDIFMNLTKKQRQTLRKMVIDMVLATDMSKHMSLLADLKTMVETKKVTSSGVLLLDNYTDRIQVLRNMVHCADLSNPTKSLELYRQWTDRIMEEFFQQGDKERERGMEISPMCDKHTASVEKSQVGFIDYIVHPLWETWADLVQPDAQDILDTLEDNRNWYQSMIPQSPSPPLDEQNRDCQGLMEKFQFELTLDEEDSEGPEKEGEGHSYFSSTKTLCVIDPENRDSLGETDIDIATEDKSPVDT
# Summary of the method: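 HEK293 ACTOne cells with CNG channel (1000/well), endogenous PDE4; membrane potential dye, compounds up to 22.9 uM final. Fluorescence Ex 535/Em 590; RO 20-1724 (100 uM final) as reference.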
# [5] = biological target: Glucocorticoid receptor (Homo sapiens) (UniProt P04150); test: GR-EFC Redistribution (AID 451; calls by dose curve; further: potency means the concentration at half of the fitted maximal effect); details: CHO-K1 GR-EFC translocation, beta-gal luminescence, 2 h
# Summary of the method: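 CHO-K1 cells expressing nuclear EA and GR-ED fragments of b-gal; compounds titrated up to 46 uM final, 2 h at 37 C. GR nuclear translocation read as complemented b-gal luminescence after 1 h RT detection.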
# [6] = Cell Viability - N2a (AID 540; active means well fitted curve in the direction sought with a large enough effect; an effect the other way counts as inactive or inconclusive; further: nearly all actives have a fitted effect of over 45% in size)
# Summary of the method: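 Mouse neuroblastoma N2a cells, 1500/well, exposed to compounds 40 h at 37 °C in complete medium. Viability measured as cellular ATP by CellTiter-Glo luminescence; AC50 from Hill fits of concentration-response.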
# [7] = Cell Viability - NIH 3T3 (AID 541; active means well fitted curve in the direction sought with a large enough effect; an effect the other way counts as inactive or inconclusive; further: nearly all actives have a fitted effect of over 25% in size); details: NIH 3T3 cell viability, qHTS; activity change, negative = cytotoxicity: at 92.2 µM (top of the series)
# Summary of the method: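 Mouse NIH 3T3 fibroblasts, 1000 cells/well, rested 5 hr at 37 °C, then exposed to compound for 40 hr at 37 °C in complete medium. Viability read as intracellular ATP by CellTiter-Glo luminescence; AC50 from Hill-equation fits of concentration-response data.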
# [8] = Cell Viability - HUV-EC-C (AID 542; active means well fitted curve in the direction sought with a large enough effect; an effect the other way counts as inactive or inconclusive; further: nearly all actives have a fitted effect of over 35% in size)
# Summary of the method: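 HUV-EC-C human vascular endothelial cells, 1000/well, exposed to compound for 40 hr at 37 °C in complete medium. Intracellular ATP was read by CellTiter-Glo luminescence. AC50 came from Hill-equation fits of concentration-response data.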
# [9] = Cell Viability - H-4-II-E (AID 543; active means well fitted curve in the direction sought with a large enough effect; an effect the other way counts as inactive or inconclusive; further: nearly all actives have a fitted effect of over 35% in size)
# Summary of the method: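 Rat hepatoma H-4-II-E cells, 1500 per well, treated 40 h at 37 °C in complete medium. Cellular ATP read by CellTiter-Glo luminescence; AC50 from Hill fits of concentration-response.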
# [10] = Cell Viability - SH-SY5Y (AID 544; active means well fitted curve in the direction sought with a large enough effect; an effect the other way counts as inactive or inconclusive; further: nearly all actives have a fitted effect of over 55% in size)
# Summary of the method: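 SH-SY5Y human neuroblastoma cells (1500/well) incubated 5 h, then compound-treated 40 h at 37 °C in complete medium. Viability read as intracellular ATP by CellTiter-Glo luminescence after 20 min; AC50 from Hill-equation fits of qHTS concentration-response.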
# [11] = Cell Viability - Renal Proximal Tubule (AID 545; active means well fitted curve in the direction sought with a large enough effect; an effect the other way counts as inactive or inconclusive; further: nearly all actives have a fitted effect of over 40% in size); details: renal proximal tubule cells viability, primary cells of rat origin; activity change, negative = cytotoxicity: at 91.7 µM (top of the series)
# Summary of the method: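 Primary rat renal proximal tubule cells (1000/well) were treated with compounds for 40 hr at 37 °C in complete medium. Intracellular ATP was measured by CellTiter-Glo luminescence, and AC50 values came from Hill-equation fits of concentration-response data.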
# [12] = Cell Viability - Mesenchymal (AID 546; active means well fitted curve in the direction sought with a large enough effect; an effect the other way counts as inactive or inconclusive;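 further: cells exposed to compound for 40 hours before reading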); details: mesenchymal cells viability, qHTS; activity change, negative = cytotoxicity: at 91.7 µM (top of the series)
# Summary of the method: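 Human kidney mesenchymal cells from normal renal glomeruli, 1000 cells/well, rested 5 hr at 37 °C, then treated 40 hr at 37 °C in complete medium. Cellular ATP read by CellTiter-Glo luminescence; AC50 from Hill-equation fits.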
# [13] = Cellular Toxicity (caspase-3) HepG2 (AID 654; active means well fitted curve in the direction sought with a large enough effect; an effect the other way counts as inactive or inconclusive;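 further: cells exposed to compound for 16 hours before reading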)
# Summary of the method: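 HepG2 cells (1500/well) were treated 16 h at 37 °C in complete medium, then caspase 3/7 activity was read by Caspase-Glo luminescence. Data were normalized to DMSO and 100 uM tamoxifen; AC50 came from Hill-equation fits of qHTS concentration-response.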
# [14] = Cellular Toxicity (caspase-3) Jurkat (AID 655; active means well fitted curve in the direction sought with a large enough effect; an effect the other way counts as inactive or inconclusive;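 further: cells exposed to compound for 16 h at 37 °C before reading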)
# Summary of the method: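 Jurkat cells (5000/well) in complete medium were treated with compounds for 16 hr at 37 °C, then Caspase-Glo 3/7 luminescence was read after 20 min at room temperature. Data normalized to DMSO (basal) and 100 uM tamoxifen (100%); AC50 from Hill fit.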
# [15] = Cellular Toxicity (caspase-3) HUV-EC-C (AID 656; active means well fitted curve in the direction sought with a large enough effect; an effect the other way counts as inactive or inconclusive)
# Summary of the method: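 HUV-EC-C endothelial cells, 1000/well, were pre-incubated 5 hr at 37°C, then exposed to compounds for 16 hr at 37°C. Caspase-Glo 3/7 luminescence was read after 20 min at room temperature. AC50 came from Hill fits, normalized to DMSO and 100 uM tamoxifen.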
# [16] = Cellular Toxicity (caspase-3) SHSY5Y (AID 657; active means well fitted curve in the direction sought with a large enough effect; an effect the other way counts as inactive or inconclusive)
# Summary of the method: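 SH-SY5Y human neuroblastoma cells (1500/well) were treated with compounds for 16 h at 37 °C, then Caspase-Glo 3/7 luminescence was read after 1 h at room temperature. Data normalized to DMSO and 10 uM staurosporine; AC50 from Hill fits.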
# [17] = Cellular Toxicity (caspase-3) BJ (AID 658; active means well fitted curve in the direction sought with a large enough effect; an effect the other way counts as inactive or inconclusive)
# Summary of the method: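 BJ human foreskin fibroblasts, 1000 cells/well, treated 16 hours at 37 °C in complete medium; caspase 3/7 activity by Caspase-Glo luminescence after 1 hr at room temperature. Normalized to DMSO and 10 uM staurosporine; AC50 from Hill fits.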
# [18] = Cellular Toxicity (caspase-3) MRC-5 (AID 659; active means well fitted curve in the direction sought with a large enough effect; an effect the other way counts as inactive or inconclusive); details: Potency: caspase-3 activation
# Summary of the method: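 MRC-5 human normal lung fibroblasts, 1500 cells/well, treated 16 h at 37 °C in complete medium. Caspase 3/7 measured by Caspase-Glo luminescence after 1 h at room temperature. Normalized to DMSO and 10 uM staurosporine; AC50 from Hill fit.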
# [19] = Cellular Toxicity (caspase-3) Mesangial (AID 660; active means well fitted curve in the direction sought with a large enough effect; an effect the other way counts as inactive or inconclusive;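 further: cells exposed to compound for 16 h before the caspase read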)
# Summary of the method: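 Human renal glomerular mesangial cells, 1000/well, 5 h at 37 C before 16 h compound treatment. Caspase-Glo 3/7 luminescence after 20 min; normalized to DMSO and 100 uM tamoxifen, AC50 from Hill fit.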
# [20] = Cellular Toxicity (caspase-3) SK-N-SH (AID 661; active means well fitted curve in the direction sought with a large enough effect; an effect the other way counts as inactive or inconclusive); details: SK-N-SH caspase-3 activation, qHTS; caspase-3 activation: at 91.7 µM (top of the series), DMSO as zero, staurosporine as full
# Summary of the method: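 Human SK-N-SH neuroblastoma cells, 1500/well, were exposed to compounds for 16 hours at 37 °C. Caspase-Glo 3/7 luminescence was normalized to DMSO (basal) and 10 uM staurosporine (100%), and AC50 came from a Hill fit.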
smiles,measurement,setting,value
O=C(O)CN(CCN(CC(=O)O)CC(=O)O)CCN(CC(=O)O)CC(=O)O,outcome,[1],inactive
same,Potency,[2],> 46 µM and > 20.6 µM
same,Potency,[3],inactive
same,Potency,[4],inactive
C[N+](C)(C)CCOC(=O)CCC(=O)OCC[N+](C)(C)C,outcome,[1],inactive
same,Potency,[2],> 46 µM
same,Potency,[3],inactive
same,Potency,[4],inactive
CC(C)(Oc1ccc(CCNC(=O)c2ccc(Cl)cc2)cc1)C(=O)O,outcome,[1],inactive
same,Potency,[2],> 20.6 µM
same,Potency,[3],inactive
same,Potency,[4],inactive
CCn1nc(C(=O)O)c(=O)c2cc3c(cc21)OCO3,outcome,[1],inactive
same,Potency,[2],> 46 µM and > 20.6 µM
same,Potency,[3],inactive
same,Potency,[4],inactive
Cc1nc2c([nH]1)c(=O)n(C)c(=O)n2Cc1ccco1,outcome,[1],inactive
same,Potency,[2],> 46 µM
same,Potency,[3],inactive
same,Potency,[4],inactive
COCC(=O)O[C@]1(CCN(C)CCCc2nc3ccccc3[nH]2)CCc2cc(F)ccc2[C@@H]1C(C)C,outcome,[1],inactive
same,Potency,[2],> 46 µM
same,Potency,[5],> 46 µM
same,Potency,[3],inactive
same,Potency,[4],inactive
CN1CCN(C2=Nc3ccccc3Oc3ccc(Cl)cc32)CC1,outcome,[1],inactive
same,Potency,[2],> 46 µM and > 20.6 µM
same,Potency,[3],inactive
same,Potency,[4],inactive
CCN(CC)CCNC(=O)c1cc(S(C)(=O)=O)ccc1OC,outcome,[1],inactive
same,Potency,[2],> 46 µM and > 20.6 µM
same,Potency,[3],inactive
same,Potency,[4],inactive
Brc1c(NC2=NCCN2)ccc2nccnc12,outcome,[1],inactive
same,Potency,[2],> 46 µM and > 20.6 µM
same,Potency,[3],inactive
same,Potency,[4],inactive
NC(N)=NC(=O)Cc1c(Cl)cccc1Cl,outcome,[1],inactive
same,Potency,[2],> 46 µM and > 20.6 µM
same,Potency,[3],inactive
same,Potency,[4],inactive
FC(F)(F)c1ccccc1-n1ccnc1,outcome,[1],inactive
same,Potency,[2],> 46 µM
same,Potency,[3],inactive
same,Potency,[4],inactive
COc1cc(C(=O)OCCCN2CCCN(CCCOC(=O)c3cc(OC)c(OC)c(OC)c3)CC2)cc(OC)c1OC,outcome,[1],inactive
same,Potency,[2],> 46 µM and > 20.6 µM
same,Potency,[3],inactive
same,Potency,[4],inactive
O=C(CCNNC(=O)c1ccncc1)NCc1ccccc1,outcome,[1],inactive
same,Potency,[2],> 46 µM and > 20.6 µM
same,Potency,[5],> 46 µM and > 20.6 µM
same,Potency,[3],inactive
same,Potency,[4],inactive
CN(C)CCOC(=O)COc1ccc(Cl)cc1,outcome,[1],inactive
same,Potency,[2],> 46 µM and > 20.6 µM
same,Potency,[3],inactive
same,Potency,[4],inactive
O=C(CCCN1CCC(O)(c2cccc(C(F)(F)F)c2)CC1)c1ccc(F)cc1,outcome,[1],inactive
same,Potency,[2],> 46 µM
same,Potency,[3],inactive
same,Potency,[4],inactive
CCCCNc1ccc(C(=O)OCCN(C)C)cc1,outcome,[1],inactive
same,Potency,[2],> 46 µM and > 20.6 µM
same,Potency,[3],inactive
same,Potency,[4],inactive
CN(C)CCCN1c2ccccc2Sc2ccc(C(F)(F)F)cc21,outcome,[1],inactive
same,Potency,[2],> 46 µM and > 20.6 µM
same,Potency,[3],inactive
same,Potency,[4],inactive
NC(=O)N1c2ccccc2C=Cc2ccccc21,outcome,[1],inactive
same,Potency,[3],inactive
same,outcome,[6],inactive
same,"activity change, negative = cytotoxicity",[7],-9.01%
same,Potency,[8],inactive
same,Potency,[9],inactive
same,Potency,[10],inactive
same,"activity change, negative = cytotoxicity",[11],2.97%
same,Potency,[12],inactive
same,Potency,[4],inactive
same,outcome,[13],inactive
same,Potency,[14],inactive
same,outcome,[15],inactive
same,outcome,[16],inactive
same,outcome,[17],inactive
same,Potency,[18],inactive
same,outcome,[19],inactive
same,caspase-3 activation,[20],0.961%
O=C(O)CCCCCCCC(=O)O,Potency,[3],inactive
same,Potency,[4],inactive
CSc1ccc(C(=O)c2[nH]c(=O)[nH]c2C)cc1,outcome,[1],inactive
same,Potency,[3],inactive
same,Potency,[4],inactive
CN(C)CCCN1c2ccccc2Sc2ccccc21,outcome,[1],inactive
same,Potency,[3],inactive
same,Potency,[4],inactive
CCCN(CCC)CCc1cccc2c1CC(=O)N2,Potency,[2],> 46 µM
same,Potency,[3],inactive
same,Potency,[4],inactive
CCN1CCC[C@H]1CNC(=O)c1c(O)c(Cl)cc(Cl)c1OC,Potency,[3],inactive
same,Potency,[4],inactive
COc1cc2c(cc1OC)-c1cc(=Nc3c(C)cc(C)cc3C)n(C)c(=O)n1CC2,Potency,[2],> 46 µM
same,Potency,[3],inactive
Cc1ccc(=O)n(-c2ccccc2)c1,outcome,[1],inactive
same,Potency,[3],12.6 µM (active)
same,Potency,[4],inactive
CN=C(NC#N)NCCSCc1nc[nH]c1C,outcome,[1],inactive
same,Potency,[3],inactive
same,outcome,[6],inactive
same,"activity change, negative = cytotoxicity",[7],-4.92%
same,Potency,[8],inactive
same,Potency,[9],inactive
same,Potency,[10],inactive
same,"activity change, negative = cytotoxicity",[11],-10.6%
same,Potency,[12],inactive
same,Potency,[4],inactive
same,outcome,[13],inactive
same,Potency,[14],inactive
same,outcome,[15],inactive
same,outcome,[16],inactive
same,outcome,[17],inactive
same,Potency,[18],inactive
same,outcome,[19],inactive
same,caspase-3 activation,[20],-1.11%
